Results on eleven compounds are retold here after PubChem BioAssay (NCATS).

The structures appear in SMILES notation. Records with an inconclusive call do not appear. Calls of active or inactive are those of the source. Calls follow the shape of the dose curve; as a rule, active = well fitted curve in the direction sought with a large enough effect; inconclusive = small, poorly fitted or top-dose-only effect, or another doubt; inactive = no such curve, though single readings can be large or run the other way.

The nature of this assay: KB-8-5-11 P-gp reporter qHTS against the NCATS DSHEA and TCM libraries (AID 1919977). The note with it: KB-8-5-11 cells; series mostly up to 26.1 µM. The text has this:
Assay Development and Screening Technology Laboratory (ADST)
National Center for Advancing Translational Sciences (NCATS), Rockville, MD
National Institute of Health (NIH), Bethesda, Maryland
Dietary Supplements and Natural Products have minor oversight of their safety and efficacy. We assembled a collection of Dietary Supplements and Natural Products (DSNP) as well as Traditional Chinese Medicinal (TCM) Plant extracts, which were screened against an in vitro panel of assays, including a liver cytochrome p450 enzyme panel, CAR/PXR signaling pathways, and P-gp transporter assays, to assess their activity. This pipeline facilitated the interrogation of Natural Product-Drug Interaction (NaPDI) through prominent metabolizing pathways. In addition, we compared the activity profiles of the DSNP/TCM substances with those of an approved drug collection. Many of the approved drugs have well-annotated mechanisms of action (MOA) while the MOAs for most of the DSNP and TCM samples remain unknown. Based on the premise that compounds with similar activity profiles tend to share similar targets or MOA, we clustered the library activity profiles to identify overlap with the NCATS Pharmaceutical Collection to predict the MOAs of the DSNP/TCM substances. Overall, we highlight four significant bioactivity profiles (measured by p-values) as examples of this prediction. To assess broad cytotoxicity, we employed screening against a HepG2 cell line. In addition, transporter-mediated drug interactions are utilized in the characterization of DDIs using a P-glycoprotein (P-gp) assays. To profile potential P-gp activity, a differential cell viability was measured against two cell lines: a parental KB-3-1 human cervical adenocarcinoma cell line and the drug-resistant subline KB-8-5-11 that overexpresses P-gp.
To this end, we profiled both collections for potential CAR and/or PXR activity, employing a previously published 1536-well qHTS assay.
[1] Lee TD, et al. A High-Throughput Screen of a Library of Therapeutics Identifies Cytotoxic Substrates of P-glycoprotein. Mol Pharmacol. Nov 2019;96(5):629-640. doi:10.1124/mol.119.115964
PROTOCOL TABLE (as described by Inglese J, Shamu CE and Guy RK. 2007)
SEQUENCE No. (e.g., 1, 2, 3, etc.); PARAMETER (e.g., Cells, Incubation, Reagent, etc.); VALUE; DESCRIPTION.
1; Cells; 5 uL; KB-8-5-11 cells, white solid-bottom tissue treated Greiner plate.
2; Incubation; 4 hrs; 37C, 95% humidity, 5% CO2.
3; Compounds and control; 23 nL; Kalypsis pin tool (Wako USA) equipped with a 1536-well pin head to transfer to the assay plates.
4; Incubation; 72 hrs; 37C, 95% humidity, 5% CO2.
5; Reagent; 2.5 uL; CellTiter-Glo.
6; Centrifuge; 1000 RPM; 15 seconds.
7; Incubation; 30 min; room temperature.
8; Read; Luminescence; ViewLux plate reader.
NOTES (numbers refer to Sequence numbers above)
1. P-gp-overexpressing subline KB-8-5-11 were maintained in DMEM (Thermofisher catalog #11965) with 10% FBS and 1% penicillin/streptomycin at 37C in 5% CO2. For KB-8-5-11 cells, colchicine was added to the medium at a concentration of 100 ng/ml (after initial cell attachment). For the screen, assay medium was identical to culture medium except for KB-8-5-11, where colchicine was excluded from the medium. Briefly, 5 uL of cells at 1 x 10^5 cells/mL (500 cells/well) were dispensed into a 1536-well white solid-bottom tissue treated plate (Greiner Bio-One) using a Multidrop Combi dispenser.
2. Plates were incubated at 37C, 95% humidity, 5% CO2 for ~4 hours to allow for cell attachment.
3. Compounds and intraplate control (Bortezomib; final concentration range 228 pM - 7.5 uM) were transferred (16 nL) via pintool (Wako Automation), for a final concentration of 15.6 nM - 30.0 uM (most substances).
4. Plates were incubated for ~72 hours at 37C, 95% humidity, 5% CO2.
5. Plates were then dispensed with 2.5 uL of CellTiter-Glo.
6. The assay plates were centrifuged for 15 seconds at 1,000 RPM's.
7. The plates were incubated for 30-minute at room temperature.
8. […]
In the case of `Cn1c(=O)c2c(ncn2C)n(C)c1=O`, the call was inactive. Under `OC[C@H]1O[C@@H](OCCc2ccc(O)cc2)[C@H](O)[C@@H](O)[C@H]1O` stands “inactive”; under `OC1C(O)C(O)C(O)C(O)C1O` (stereo unspecified), “inactive”; under `O=c1ccc2ccccc2o1`, “inactive”. For `NC(N)=NCCC[C@H](N)C(=O)O`, the call was inactive.

`O=C(/C=C/c1ccc(O)c(O)c1)O[C@@H]1C[C@@](OC(=O)/C=C/c2ccc(O)c(O)c2)(C(=O)O)C[C@@H](O)[C@@H]1O`: the call was inactive.

With `C[C@]12CC[C@H](O)CC1=CC[C@@H]1[C@@H]2CC[C@]2(C)C(=O)CC[C@@H]12`, the outcome was inactive.

With `Nc1nc2ncc(CNc3ccc(C(=O)N[C@@H](CCC(=O)O)C(=O)O)cc3)nc2c(=O)[nH]1`, the compound was called inactive. Under `C/C=C/c1ccc(OC)cc1` stands “inactive”; under `O=C1O[C@H]([C@@H](O)CO)C(O)=C1O`, “inactive”.

Take `COc1ccc2cc3[n+](cc2c1OC)CCc1cc2c(cc1-3)OCO2`: the compound was classed as inactive.
